The results in this text go back to PubChem BioAssay (NCATS).

“And” between values parts separate entries of the source, which are not always exact repeats. Identical values can stand only once. Records with an inconclusive call do not appear. The source made the active and inactive calls. Unless noted, the call rests on the fitted dose curve; in most records, active means well fitted curve in the direction sought with a large enough effect; inconclusive means small, poorly fitted or top-dose-only effect, or another doubt; inactive means no such curve, though single readings can be large; an effect the other way counts as inactive or inconclusive. *1 amine or outer side, *2 acyl side, *3 side chain or, on linkers, in order; H or OH if unused. Where a SMILES comes first, the peptide text is derived from it. [ ]: non-standard residue; d: D form. X7 = O=C([C@@H](CC(O)CCl)O[*:1])[*:2]; aIle = CC[C@@H](C)[C@H](N)C(=O)O; NMeV = CN[C@H](C(=O)O)C(C)C; NMeA = CN[C@@H](C)C(=O)O; βAla = NCCC(=O)O

The nature of assay [1]: P-glycoprotein substrates identified in KB-8-5-11 adenocarcinoma cell line, qHTS therapeutic library screen (AID 1346987). Further: nearly all actives have a fitted effect of over 65% in size. Further: potency means the concentration at half of the fitted maximal effect. The method, boiled down: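 KB-8-5-11: colchicine-selected sub-line of KB-3-1 over-expressing P-gp; assay medium lacked colchicine. 72 h drug exposure at 37 degree C, CellTiter-Glo.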
Background: Quantitative high-throughput screening tests each substance at several concentrations.

The nature of assay [2]: Primary qHTS for inhibitors of nuclear receptor binding SET domain protein 2 (NSD2) in an RCH-ACV wild type WT cells (2C) (AID 1645877). Further: potency means the concentration at half of the fitted maximal effect; nearly all actives have a fitted effect of over 70% in size.
Assay [3] is described as follows: Primary redox qHTS assay for identification of artifact compounds. (AID 1845223).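 Further: 0% = DMSO and 100% = reference compound.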 The method, boiled down:
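Amplex Red (25 uM) and HRP (250 mU/mL) in HBSS, with compounds for 15 min, then 250 uM DTT for 30 min, room temperature, dark. Fluorescence 525/598 nm read; normalized to DMSO and 10 uM DA3003; Hill fit.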

A further assay deals with CAOV3. The experiment in a line: Primary qHTS to identify gynecologic anti-cancer compounds using libraries of approved drugs and bioactive compounds (AID 1345084). Further: nearly all actives have a fitted effect of over 55% in size. Further: potency means the concentration at half of the fitted maximal effect. Conditions: Gynecologic cancer cell panel viability, ATPlite luminescence, 48 h; series mostly up to 57.5 µM. The essentials: (§1)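 Cells, 1,000 per well, plated 16 h, then exposed 48 h at 37 C to compounds. Viability by ATPlite luminescence after 15 min at room temperature.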

For assay [4], the target named is Cytochrome P450 2D6 (Homo sapiens) (UniProt P10635). The experiment in a line: Cytochrome P450 family 2 subfamily D member 6 (CYP2D6) small molecule antagonists: luciferase biochemical (cell-free) qHTS assay (AID 1645840; active means well fitted curve in the direction sought with a large enough effect in the repeat runs; an effect the other way counts as inactive or inconclusive; further: on the % scale 0 is the no-effect control and ±100 the full control effect; nearly all actives have a fitted effect of over 55% in size). The method, boiled down:
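P450-Glo luminescent screen: recombinant CYP2D6 enzyme–proluciferin substrate mix preincubated with compound 10 min at room temperature, then NADPH regeneration added for 1 h at room temperature. Detection reagent added for 20 min; luciferin light read as relative luminescence units.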

Assay [5] concerns the target Cytochrome P450 2C9 (Homo sapiens) (UniProt P11712). The experiment in a line: Cytochrome P450 family 2 subfamily C member 9 (CYP2C9) small molecule antagonists: luciferase biochemical (cell-free) qHTS assay (AID 1645842; active means well fitted curve in the direction sought with a large enough effect in the repeat runs; an effect the other way counts as inactive or inconclusive). The method, boiled down: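 Luminescence, after 20 min with luciferin detection reagent, reflected CYP2C9 turnover during a 1 h NADPH-driven reaction at 37C. Enzyme-substrate mix contained 0.4% bovine serum albumin and was preincubated with compound 10 min at room temperature.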

Assay [6] can be described thus: Primary qHTS to identify inhibitors of SARS-CoV-2 cell entry (AID 1645846; calls by dose curve; further: nearly all actives have a fitted effect of over 45% in size; further: potency means the concentration at half of the fitted maximal effect). Conditions: activity change, negative = inhibition: at 57.1 µM (top of the series) unless noted. The essentials: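 Entry measured by luciferase signal 48 h after adding SARS-CoV-2-S pseudotyped MLV particles to HEK293-ACE2 cells preincubated 1 h with compounds. Normalisation: bald particles and spike particles.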

The next assay has as its system SKOV3. The experiment in a line: Primary qHTS to identify gynecologic anti-cancer compounds using libraries of approved drugs and bioactive compounds (AID 1345084). Further: nearly all actives have a fitted effect of over 55% in size. Further: potency means the concentration at half of the fitted maximal effect. Conditions: Gynecologic cancer cell panel viability, ATPlite luminescence, 48 h; series mostly up to 57.5 µM. The method, boiled down:
as §1

The subject of assay [7] is Zika virus NS2B-NS3 protease (unlinked complex). The experiment in a line: Primary screen GU Rhodamine qHTS for Zika virus inhibitors: Unlinked NS2B-NS3 protease assay (AID 1347159). Further: on the % scale 0 is the no-effect control and ±100 the full control effect; nearly all actives have a fitted effect of over 60% in size. The essentials: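 Noncovalent NS2B hydrophilic domain/NS3 protease complex (25 nM final) in 10 mM Tris-HCl pH 8.0, 0.01% Tween 20, preincubated 15 min with compounds (up to 114 microM), then 1.5 microM Rhodamine110 substrate. Fluorescence change over 15 min fitted to 4-parameter Hill.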

A further assay deals with KB-3-1. Briefly: Cytotoxic Profiling of Annotated Libraries Using Quantitative High-Throughput Screening (AID 1296008). Further: nearly all actives have a fitted effect of over 60% in size. Further: potency means the concentration at half of the fitted maximal effect. As to conditions: Five cell lines viability, CellTiter-Glo ATP luminescence, 48-72 h; max response: stronger effect = lower value. The essentials:
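Compounds were pin-transferred onto cells and incubated 48 or 72 hr at 37 degree Celsius, 95% humidity. CellTiter-Glo was added, plates sat 10 min at room temperature, then ATP-coupled luminescence was imaged as the viability read-out.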
A general note: Cellular ATP, detected with luciferase, serves as a proxy for viable cell number.

Assay [8] in a line: Primary fluorescence-based thiol-reactive (MSTI) qHTS assay for identification of artifact compounds. (AID 1845221).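 Further: thiol-reactive compounds lower the probe fluorescence signal; nearly all actives have a fitted effect of over 65% in size.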 The essentials:
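MSTI probe at 4 uM final in 2% DMSO/PBS pH 7.4; compounds, 1 h at room temperature in dark. Fluorescence Ex/Em 525/598 nm, normalised to Acetyl-MSTI and MSTI, fitted to 4-parameter Hill.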

Assay [9] can be described thus: P-glycoprotein substrates identified in KB-3-1 adenocarcinoma cell line, qHTS therapeutic library screen (AID 1346986). Further: nearly all actives have a fitted effect of over 60% in size.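 Further: potency means the concentration at half of the fitted maximal effect; potency is for cytotoxicity meaning loss of cell viability.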 The essentials: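 KB-3-1 parental cells and P-gp-overexpressing KB-8-5-11 (colchicine omitted during assay) plated at 500 cells/well, dosed in dose-response, incubated 72 h at 37 degree C. CellTiter-Glo luminescence read; KB-8-5-11 also tested with tariquidar.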

The nature of assay [10]: qHTS drug screen for cell cycle checkpoint inhibitors in PARPi-resistant BRCA-mutant ovarian cancer cell lines. (AID 1963452; calls by dose curve). As to conditions: PEO1/OlaR viability, CellTiter-Glo luminescence, 96 h, stronger effect = lower value. The essentials: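 PEO1, PEO4 and PEO1/OlaR ovarian cancer cells, 600 per well, exposed 96 h at 37C to a dilution series. Viability read by CellTiter-Glo luminescence, normalized to DMSO and empty wells; activity summarized as Z-AUC.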

The next assay relates to HeLa. The experiment in a line: Primary qHTS to identify gynecologic anti-cancer compounds using libraries of approved drugs and bioactive compounds (AID 1345084). Further: nearly all actives have a fitted effect of over 55% in size. Further: potency means the concentration at half of the fitted maximal effect. Conditions: Gynecologic cancer cell panel viability, ATPlite luminescence, 48 h; series mostly up to 57.5 µM. The method, boiled down:
as §1

Cytochrome P450 2C9 (Homo sapiens), sequence (P11712 whole entry, looked up): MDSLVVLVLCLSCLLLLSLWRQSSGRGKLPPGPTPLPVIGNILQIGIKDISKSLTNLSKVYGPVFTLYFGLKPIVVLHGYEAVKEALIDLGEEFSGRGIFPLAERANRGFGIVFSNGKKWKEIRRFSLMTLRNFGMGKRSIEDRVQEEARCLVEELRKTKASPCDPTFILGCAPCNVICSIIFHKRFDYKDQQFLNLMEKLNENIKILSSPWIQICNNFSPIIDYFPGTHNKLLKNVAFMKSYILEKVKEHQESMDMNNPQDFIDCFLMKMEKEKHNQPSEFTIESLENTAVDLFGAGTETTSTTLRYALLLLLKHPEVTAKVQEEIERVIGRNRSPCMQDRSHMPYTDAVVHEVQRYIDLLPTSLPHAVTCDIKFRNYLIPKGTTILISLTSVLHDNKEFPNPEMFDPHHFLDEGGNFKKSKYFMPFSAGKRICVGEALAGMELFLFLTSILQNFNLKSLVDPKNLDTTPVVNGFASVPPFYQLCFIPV
Cytochrome P450 2D6 (Homo sapiens), sequence (P10635 whole entry, looked up): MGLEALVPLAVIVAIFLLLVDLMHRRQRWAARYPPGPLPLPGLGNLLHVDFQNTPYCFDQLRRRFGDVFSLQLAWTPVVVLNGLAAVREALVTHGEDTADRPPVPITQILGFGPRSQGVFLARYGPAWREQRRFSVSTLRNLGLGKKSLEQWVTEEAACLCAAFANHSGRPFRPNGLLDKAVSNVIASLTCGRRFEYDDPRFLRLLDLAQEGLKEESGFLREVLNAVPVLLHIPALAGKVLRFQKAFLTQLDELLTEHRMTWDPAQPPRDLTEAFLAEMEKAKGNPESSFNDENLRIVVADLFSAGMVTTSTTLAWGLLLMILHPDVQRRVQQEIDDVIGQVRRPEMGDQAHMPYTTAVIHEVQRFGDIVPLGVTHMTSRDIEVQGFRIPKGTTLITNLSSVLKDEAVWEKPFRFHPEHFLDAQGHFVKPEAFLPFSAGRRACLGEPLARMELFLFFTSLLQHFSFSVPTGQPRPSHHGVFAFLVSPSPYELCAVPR

For the compound `CC[C@@H](C)[C@@H]1NC(=O)[C@@H]2CCCN2C(=O)[C@@H](CC(O)CCl)OC(=O)CCNC(=O)[C@H](C)N(C)C(=O)[C@H](C(C)C)N(C)C1=O` (stereo partly specified) (cyclo([NMeA][βAla][X7]P[aIle][NMeV])), the Potency entry in assay [1] and in assay [3] was “inactive” in each case. Further, the Potency in assay [2] is 483 nM (active); with CAOV3, 3160 nM (active).

On to `Cc1sc2c(c1C)C(c1ccc(Cl)cc1)=NC(CC(=O)Nc1ccc(O)cc1)c1nnc(C)n1-2` (stereo unspecified), for which the Potency entry in [4], in assay [5] and in assay [3] was “inactive” in each case. For the same compound, the activity change, negative = inhibition in [6] is -87.5%. Besides, the Potency in [2] is 129 nM (active) and 296 nM (active); with SKOV3, 3160 nM (active).

As to `C[C@@H]1C[C@@H](O)[C@]2(O)O[C@@H]3C[C@@]4(C=O)C(CC[C@@H]5C4CC[C@]4(C)[C@@H](C6=CC(=O)OC6)CC[C@]54O)C[C@H]3O[C@@H]2O1` (stereo partly specified), the Potency was 63.2 nM (active) in [1], 79.6 nM (active) in [2] and 100 nM (active) in the assay on KB-3-1. For the same compound, the Potency entry in assay [7] and in assay [3] was “inactive” in each case.

For `COc1cc2c(c(OC)c1OC)-c1ccc(SC)c(=O)cc1[C@@H](NC(C)=O)CC2`, the Potency is 231 nM (active) in assay [1] and 5.8 nM (active) in the assay with KB-3-1. Besides, the Potency result in [8] was “inactive”.

As to `C[C@H]1CCC/C=C/C2C[C@H](O)C[C@H]2[C@H](O)/C=C/C(=O)O1` (stereo partly specified), the Potency is 146 nM (active) in assay [9]; 184 nM (active) in assay [1]; 1000 nM (active) in assay [6]; 316 nM (active) in the assay on CAOV3; 355 nM (active) in the assay on HeLa. Also, the Potency result in assay [7], in assay [8] and in [3] was “inactive” each time. In addition, the Z-AUC was -0.883 (inactive) in assay [10], -1.19 in assay [10] (measured here: PEO1 parental Z-AUC) and -1.2 in [10] (measured here: PEO4 Z-AUC).

With `COC1C(O)C(C)OC(OC2C(CO)O[C@@H](O[C@@H]3CC4CCC5C(CC[C@]6(C)[C@@H](C7=CC(=O)OC7)CC[C@]56O)[C@@]4(C)[C@H](OC(C)=O)C3)C(O)C2O)C1O` (stereo partly specified), the figures for the Potency (in assay [1]; in [2]; with HeLa) were 2730 nM (active), 2420 nM (active) and 10000 nM (active), respectively.

For `C[C@]12CC[C@H](O)C[C@@H]1CC[C@@H]1[C@@H]2CC[C@]2(C)C(=O)CC[C@@H]12`, the Potency result (in [9]; in [1]; in assay [7]; in [8]; in assay [3]; with CAOV3) was “inactive” in each case. For the same compound, the Potency result in the assay on HeLa and with SKOV3 was “inactive” each time. In addition, the call in the assay on KB-3-1 was inactive.
